Results taken from the supplement of paper PMC10849652.
About 7,900 targets were measured; listed, in parts, are those with a hit and a random draw of the rest. About 0.6% of all pairs of compound and target were hits. A number with no mark means an inactive call.

How the values were obtained:
Test in all cases: log2 fold change, soluble protein after heating vs DMSO (PISA); higher = thermal stabilisation; K562 cells, 10 uM, 30 min; active = over 0.2 and 3.5 SD of the protein, either way, in both replicates (recomputed)
[1] = compound: CS(=O)(=O)c1ccc(-c2cnc(N)c(C(=O)Nc3ccccc3)n2)cc1
How it was run: (§1)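 Soluble protein was defined as the supernatant after 21,000xg for 90 min. It came from K562 cells at 2×10^6 cells/mL given 10 μM compound for 30 min, heated in aliquots for 3 min across 48°C-58°C, pooled, and extracted in PBS with 0.5% NP-40 at 4°C, and was quantified by TMTpro 16plex LC-MS/MS with equalised channel sums. Thermal stability against control samples, from duplicates, is reported as log2 fold change.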

crizotinib = compound: C[C@@H](Oc1cc(-c2cnn(C3CCNCC3)c2)cnc1N)c1c(Cl)ccc(F)c1Cl [crizotinib]
How it was run: as §1

[2] = compound: C[C@@H]1COCCN1C2=NC(=NC(=C2)C3(CC3)S(=O)(=O)C)C4=C5C=CNC5=CC=C4
How it was run: as §1

[3] = compound: C[C@H](C1=CC=C(C=C1)C(=O)NC2=C3C=CNC3=NC=C2)N
How it was run: as §1

duvelisib = compound: C[C@H](Nc1ncnc2nc[nH]c12)c1cc2cccc(Cl)c2c(=O)n1-c1ccccc1 [duvelisib]
How it was run: as §1

gandotinib = compound: Cc1cc(Nc2cc(CN3CCOCC3)c3nc(C)c(Cc4ccc(Cl)cc4F)n3n2)n[nH]1 [gandotinib]
How it was run: as §1

tozasertib = compound: Cc1cc(Nc2cc(N3CCN(C)CC3)nc(Sc3ccc(NC(=O)C4CC4)cc3)n2)n[nH]1 [tozasertib]
How it was run: as §1

[4] = compound: Cc1cc(SCc2sc(-c3ccc(C(F)(F)F)cc3)nc2C)ccc1OCC(=O)O
How it was run: as §1

doramapimod = compound: Cc1ccc(-n2nc(C(C)(C)C)cc2NC(=O)Nc2ccc(OCCN3CCOCC3)c3ccccc23)cc1 [doramapimod]
How it was run: as §1

ispinesib = compound: Cc1ccc(C(=O)N(CCCN)[C@@H](c2nc3cc(Cl)ccc3c(=O)n2Cc2ccccc2)C(C)C)cc1 [ispinesib]
How it was run: as §1

Chain of UniProt Q12894 (Q12894 whole entry, looked up): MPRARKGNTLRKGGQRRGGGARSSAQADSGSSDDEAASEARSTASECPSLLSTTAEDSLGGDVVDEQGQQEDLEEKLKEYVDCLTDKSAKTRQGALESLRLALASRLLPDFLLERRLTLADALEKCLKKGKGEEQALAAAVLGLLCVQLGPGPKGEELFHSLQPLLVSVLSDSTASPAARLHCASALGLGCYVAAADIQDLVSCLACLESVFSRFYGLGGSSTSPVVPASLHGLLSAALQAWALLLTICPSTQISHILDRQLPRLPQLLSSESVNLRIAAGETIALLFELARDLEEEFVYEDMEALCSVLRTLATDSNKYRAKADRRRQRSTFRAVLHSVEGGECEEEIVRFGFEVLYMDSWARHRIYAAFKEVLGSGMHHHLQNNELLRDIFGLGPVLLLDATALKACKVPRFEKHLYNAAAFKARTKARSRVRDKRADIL
Chain of UniProt Q9H0R4 (Q9H0R4 whole entry, looked up): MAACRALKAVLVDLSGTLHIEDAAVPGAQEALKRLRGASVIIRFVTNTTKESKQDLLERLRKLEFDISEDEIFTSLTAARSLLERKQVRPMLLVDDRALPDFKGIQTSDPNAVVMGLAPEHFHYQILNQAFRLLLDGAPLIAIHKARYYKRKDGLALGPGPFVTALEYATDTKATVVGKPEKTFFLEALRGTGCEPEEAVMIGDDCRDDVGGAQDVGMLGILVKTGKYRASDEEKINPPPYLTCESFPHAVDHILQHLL
Chain of UniProt Q10471 (Q10471 whole entry, looked up): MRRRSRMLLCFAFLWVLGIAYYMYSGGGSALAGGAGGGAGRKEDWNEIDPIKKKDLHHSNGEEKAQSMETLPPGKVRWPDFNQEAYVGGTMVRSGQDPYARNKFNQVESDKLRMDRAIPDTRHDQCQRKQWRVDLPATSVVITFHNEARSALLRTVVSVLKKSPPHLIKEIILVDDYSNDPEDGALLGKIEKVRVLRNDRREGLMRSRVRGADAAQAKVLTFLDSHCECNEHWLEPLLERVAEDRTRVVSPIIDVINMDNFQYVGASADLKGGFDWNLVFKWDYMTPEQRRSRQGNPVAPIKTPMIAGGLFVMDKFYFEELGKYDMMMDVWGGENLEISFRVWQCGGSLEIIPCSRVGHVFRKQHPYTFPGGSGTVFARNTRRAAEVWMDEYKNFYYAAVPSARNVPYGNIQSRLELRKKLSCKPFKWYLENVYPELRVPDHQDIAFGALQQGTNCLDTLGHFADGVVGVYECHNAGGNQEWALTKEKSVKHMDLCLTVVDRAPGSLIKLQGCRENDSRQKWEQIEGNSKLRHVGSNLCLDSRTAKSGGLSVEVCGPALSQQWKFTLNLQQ
Chain of UniProt P69905 (P69905 whole entry, looked up): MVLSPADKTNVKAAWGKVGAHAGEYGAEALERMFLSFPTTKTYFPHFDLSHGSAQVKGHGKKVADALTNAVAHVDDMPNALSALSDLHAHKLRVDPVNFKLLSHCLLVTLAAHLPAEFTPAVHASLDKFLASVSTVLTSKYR
Chain of UniProt Q658Y4 (Q658Y4 whole entry, looked up): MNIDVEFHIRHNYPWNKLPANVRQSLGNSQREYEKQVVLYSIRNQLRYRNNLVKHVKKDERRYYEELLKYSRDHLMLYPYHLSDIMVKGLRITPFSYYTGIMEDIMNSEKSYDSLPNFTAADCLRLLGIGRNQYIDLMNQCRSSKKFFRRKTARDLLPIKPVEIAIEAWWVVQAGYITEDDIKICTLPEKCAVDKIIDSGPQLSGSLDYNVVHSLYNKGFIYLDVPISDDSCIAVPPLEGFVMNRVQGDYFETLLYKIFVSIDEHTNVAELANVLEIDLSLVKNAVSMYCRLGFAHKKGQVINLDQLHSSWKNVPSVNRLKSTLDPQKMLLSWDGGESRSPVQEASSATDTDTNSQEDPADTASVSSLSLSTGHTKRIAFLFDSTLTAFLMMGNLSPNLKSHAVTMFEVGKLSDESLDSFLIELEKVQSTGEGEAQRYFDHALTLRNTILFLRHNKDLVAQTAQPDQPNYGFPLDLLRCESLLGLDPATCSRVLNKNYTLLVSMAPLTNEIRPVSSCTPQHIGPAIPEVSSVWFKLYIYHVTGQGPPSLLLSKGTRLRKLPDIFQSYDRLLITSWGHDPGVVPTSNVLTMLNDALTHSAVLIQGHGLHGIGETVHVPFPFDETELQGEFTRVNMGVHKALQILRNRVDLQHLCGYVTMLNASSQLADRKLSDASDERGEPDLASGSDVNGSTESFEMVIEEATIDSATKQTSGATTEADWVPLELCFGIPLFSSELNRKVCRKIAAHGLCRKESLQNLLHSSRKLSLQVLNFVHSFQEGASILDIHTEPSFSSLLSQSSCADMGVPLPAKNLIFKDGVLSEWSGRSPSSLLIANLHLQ
Chain of UniProt Q14527 (Q14527 whole entry, looked up): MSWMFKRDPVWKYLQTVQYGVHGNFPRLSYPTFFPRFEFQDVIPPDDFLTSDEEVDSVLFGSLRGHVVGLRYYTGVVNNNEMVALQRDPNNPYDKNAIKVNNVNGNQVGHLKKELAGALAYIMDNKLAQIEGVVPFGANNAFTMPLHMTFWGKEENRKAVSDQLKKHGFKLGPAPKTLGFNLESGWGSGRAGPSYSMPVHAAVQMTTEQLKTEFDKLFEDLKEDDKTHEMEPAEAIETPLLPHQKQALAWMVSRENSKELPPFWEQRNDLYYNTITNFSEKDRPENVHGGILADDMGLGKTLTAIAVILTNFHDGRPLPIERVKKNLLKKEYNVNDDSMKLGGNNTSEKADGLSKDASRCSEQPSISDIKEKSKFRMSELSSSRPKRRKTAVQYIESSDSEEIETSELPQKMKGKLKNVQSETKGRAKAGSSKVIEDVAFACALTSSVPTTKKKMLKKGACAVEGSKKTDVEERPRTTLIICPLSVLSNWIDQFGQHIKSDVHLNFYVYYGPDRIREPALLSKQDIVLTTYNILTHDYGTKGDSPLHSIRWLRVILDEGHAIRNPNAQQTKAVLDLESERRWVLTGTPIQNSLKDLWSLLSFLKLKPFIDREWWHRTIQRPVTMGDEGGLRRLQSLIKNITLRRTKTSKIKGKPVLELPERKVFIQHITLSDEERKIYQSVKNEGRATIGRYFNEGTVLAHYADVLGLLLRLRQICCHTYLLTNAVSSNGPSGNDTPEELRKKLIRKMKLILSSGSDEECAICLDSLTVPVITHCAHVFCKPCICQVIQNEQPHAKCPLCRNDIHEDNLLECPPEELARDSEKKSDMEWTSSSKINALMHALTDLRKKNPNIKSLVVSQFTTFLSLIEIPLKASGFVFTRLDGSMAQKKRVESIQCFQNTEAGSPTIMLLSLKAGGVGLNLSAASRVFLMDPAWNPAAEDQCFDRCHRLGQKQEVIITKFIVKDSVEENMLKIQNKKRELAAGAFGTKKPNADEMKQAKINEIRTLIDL
Chain of UniProt Q9Y6M1 (Q9Y6M1 whole entry, looked up): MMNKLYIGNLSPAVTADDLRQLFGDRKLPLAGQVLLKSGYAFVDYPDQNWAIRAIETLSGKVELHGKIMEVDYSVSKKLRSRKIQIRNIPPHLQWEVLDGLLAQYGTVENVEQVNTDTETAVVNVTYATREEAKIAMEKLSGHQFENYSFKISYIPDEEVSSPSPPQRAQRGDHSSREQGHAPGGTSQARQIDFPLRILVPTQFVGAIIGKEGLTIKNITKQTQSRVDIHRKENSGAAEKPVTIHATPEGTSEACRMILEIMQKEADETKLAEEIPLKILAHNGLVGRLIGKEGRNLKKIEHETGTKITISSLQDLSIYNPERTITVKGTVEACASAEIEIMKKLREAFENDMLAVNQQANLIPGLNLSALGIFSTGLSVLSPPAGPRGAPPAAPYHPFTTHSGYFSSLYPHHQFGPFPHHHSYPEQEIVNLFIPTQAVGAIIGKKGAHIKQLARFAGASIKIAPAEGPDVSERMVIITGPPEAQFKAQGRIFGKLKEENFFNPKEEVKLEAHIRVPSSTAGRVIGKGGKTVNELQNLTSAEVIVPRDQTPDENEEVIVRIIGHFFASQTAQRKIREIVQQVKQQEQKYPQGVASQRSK
Chain of UniProt Q86UL3 (Q86UL3 whole entry, looked up): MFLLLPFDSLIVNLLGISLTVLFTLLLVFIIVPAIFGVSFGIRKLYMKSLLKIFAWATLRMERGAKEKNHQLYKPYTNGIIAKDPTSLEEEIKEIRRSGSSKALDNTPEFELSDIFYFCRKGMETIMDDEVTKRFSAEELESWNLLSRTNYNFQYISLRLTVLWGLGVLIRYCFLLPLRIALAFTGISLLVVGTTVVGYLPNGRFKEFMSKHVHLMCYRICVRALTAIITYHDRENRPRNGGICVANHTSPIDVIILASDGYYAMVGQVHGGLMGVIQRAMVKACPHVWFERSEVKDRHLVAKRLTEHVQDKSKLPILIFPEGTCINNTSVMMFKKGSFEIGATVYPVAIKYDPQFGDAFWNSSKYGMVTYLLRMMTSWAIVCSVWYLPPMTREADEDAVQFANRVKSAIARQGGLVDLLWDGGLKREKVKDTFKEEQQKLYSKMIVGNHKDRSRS
Chain of UniProt Q10472 (Q10472 whole entry, looked up): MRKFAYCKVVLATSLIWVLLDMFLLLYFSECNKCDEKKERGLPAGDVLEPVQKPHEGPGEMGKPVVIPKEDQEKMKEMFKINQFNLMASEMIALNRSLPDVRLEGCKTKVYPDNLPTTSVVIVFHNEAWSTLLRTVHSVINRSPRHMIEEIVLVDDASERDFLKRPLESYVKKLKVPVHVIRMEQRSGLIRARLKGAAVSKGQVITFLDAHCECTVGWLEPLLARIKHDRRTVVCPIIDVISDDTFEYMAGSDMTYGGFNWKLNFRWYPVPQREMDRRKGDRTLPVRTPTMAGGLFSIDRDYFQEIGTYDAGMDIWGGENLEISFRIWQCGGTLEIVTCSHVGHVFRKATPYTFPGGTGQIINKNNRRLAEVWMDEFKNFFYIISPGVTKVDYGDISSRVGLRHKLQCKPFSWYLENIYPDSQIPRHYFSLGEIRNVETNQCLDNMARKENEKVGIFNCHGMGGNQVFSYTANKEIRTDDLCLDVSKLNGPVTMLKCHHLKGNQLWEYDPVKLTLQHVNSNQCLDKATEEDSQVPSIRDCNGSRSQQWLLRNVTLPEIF
Chain of UniProt P52657 (P52657 whole entry, looked up): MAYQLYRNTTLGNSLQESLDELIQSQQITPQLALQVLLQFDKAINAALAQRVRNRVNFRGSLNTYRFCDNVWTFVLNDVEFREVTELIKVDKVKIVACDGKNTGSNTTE

Target	log2 fold change [1]	log2 fold change (crizotinib)	log2 fold change [2]	log2 fold change [3]	log2 fold change (duvelisib)	log2 fold change (gandotinib)	log2 fold change (tozasertib)	log2 fold change [4]	log2 fold change (doramapimod)	log2 fold change (ispinesib)
HNRNPUL1 (UniProt Q9BUJ2)	0.007	-0.023	-0.016	0.147	-0.036	0.049	0.039	0.085	-0.025	-0.019
GSTP1 (UniProt P09211)	0.023	0.038	0.033	-0.067	0.037	-0.005	-0.008	0	-0.019	0.058
GTF3C5 isoform 3 (UniProt Q9Y5Q8)	0.01	0.17	0.016	0.158	-0.106	0.043	0.063	0.034	0.095	-0.248
GNPAT (UniProt O15228)	0.029	-0.071	0.087	-0.088	0.021	-0.076	-0.002	0.06	0.034	-0.006
GLUD2 (UniProt P49448)	0.102	0.003	0.011	-0.062	0.191	0.064	-0.095	0.016	0.041	0
FECH isoform 2 (UniProt P22830)	0.527	0.021	0.161	-0.12	0.263	0.178	0.162	0.029	0.071	-0.37
IGF2BP2 (UniProt Q9Y6M1)	0.009	-0.062	-0.186	0.531 (active)	-0.161	0.139	0.012	0.158	0.288	-0.182
HLTF (UniProt Q14527)	-0.034	0.045	-0.143	0.006	-0.006	-0.078	-0.023	0.063	-0.003	0.006
HBA1 (UniProt P69905)	0.009	0.097	0.213	-0.058	0.094	0.025	0.081	0.004	0	0.24
FANCI (UniProt Q9NVI1)	-0.074	-0.138	0.139	0	0.031	-0.14	0.029	0.038	-0.021	-0.071
GSTO1 (UniProt P78417)	0.047	0	0.013	-0.072	0.064	-0.017	-0.01	0	-0.02	0.036
GTF2B (UniProt Q00403)	-0.007	-0.044	0.115	0.001	0.121	-0.146	0.102	0.127	-0.044	-0.091
GCSH (UniProt P23434)	-0.009	0.073	0.005	-0.022	-0.014	0.043	0.07	0.026	0.032	-0.057
GTF2A2 (UniProt P52657)	0.022	0.11	0.102	0.015	0.067	-0.005	0.031	-0.076	-0.034	0.023
GALNT2 (UniProt Q10471)	0.056	-0.005	0.093	-0.015	0.05	-0.024	-0.065	0.022	-0.001	0.034
FUBP3 (UniProt Q96I24)	-0.076	-0.046	-0.083	0.065	-0.002	-0.106	-0.028	0.013	-0.025	-0.049

Target	log2 fold change [1]	log2 fold change (crizotinib)	log2 fold change [2]	log2 fold change [3]	log2 fold change (duvelisib)	log2 fold change (gandotinib)	log2 fold change (tozasertib)	log2 fold change [4]	log2 fold change (doramapimod)	log2 fold change (ispinesib)
GALNT1 (UniProt Q10472)	0.014	-0.012	0.019	-0.013	0.046	0.012	-0.043	0.004	0.026	0.048
HIST2H2BF isoform 2 (UniProt Q5QNW6)	-0.049	-0.095	-0.279	0.38	-0.051	-0.018	0.119	-0.064	0.253	-0.178
IFRD2 isoform 2 (UniProt Q12894)	0.352	-0.047	0.396	-0.035	0.024	0.155	-0.123	-0.059	0.052	0.089
GALNT4 (UniProt Q8N4A0)	0.047	-0.068	0.156	0.017	0.09	-0.153	-0.028	0.036	0.013	0.04
HDHD2 (UniProt Q9H0R4)	-0.11	-0.031	-0.01	0.001	-0.019	0	-0.039	-0.023	-0.081	0.004
GPAT4 (UniProt Q86UL3)	0.15	0.287 (active)	0.066	-0.071	0.017	-0.009	0.063	0.061	-0.063	0.194
HMG20A (UniProt Q9NP66)	-0.042	0.07	-0.018	-0.199	0	0.104	-0.035	-0.087	0.071	0.352
FANCD2 isoform 1 (UniProt Q9BXW9)	-0.056	-0.052	0.127	-0.014	-0.014	-0.135	0.003	0.034	0.004	-0.096
GIGYF2 (UniProt Q6Y7W6)	0.005	-0.084	0.083	0	0.006	-0.03	-0.012	0.114	-0.028	-0.179
GUK1 isoform 2 (UniProt Q16774)	0.13	-0.007	0.161	0.049	0.123	-0.03	0.018	0.102	-0.004	0.012
GSK3B isoform 2 (UniProt P49841)	0.09	-0.053	-0.032	-0.143	-0.015	-0.108	-0.043	0.015	-0.013	0.059
GCLM (UniProt P48507)	0.058	-0.003	0.042	-0.019	-0.007	-0.15	0.108	0.06	-0.072	0.076
FAM91A1 (UniProt Q658Y4)	-0.11	-0.006	0.192	-0.034	-0.008	-0.08	0.022	-0.001	-0.012	0.014
GOPC (UniProt Q9HD26)	0.218	0.293	-0.043	0.294	-0.003	0.101	0.144	0.091	0.061	0.038
FHOD1 (UniProt Q9Y613)	0.033	-0.107	-0.174	0.58 (active)	-0.121	0.105		0.085	0.235	-0.193
FARS2 (UniProt O95363)	0.004	-0.043	0.088	0.041	0.073	-0.021	0.045	0.06	-0.023	-0.157
